Measured values as given in PubChem BioAssay (Tox21).
The source made the active and inactive calls. Where a call stands in place of a potency, no number is given. The call rests on the fitted dose curve.

Target: Gonadotropin-releasing hormone receptor (Homo sapiens) (UniProt P30968)
Test: Human gonadotropin-releasing hormone receptor (GnRHR) small molecule agonists, calcium flux assay in GnRHR-HEK293 cells (AID 1920063); further: nearly all actives have a fitted effect of over 35% in size
Conditions: calcium flux fluorescence, agonist mode; series mostly up to 57.6 µM
Text: National Center for Advancing Translational Sciences [NCATS]
Division of Preclinical Innovation [DPI]
U.S. Environmental Protection Agency [EPA]
National Institutes of Environmental Health Sciences [NIEHS]
National Toxicology Program [NTP]
U.S. Food and Drug Administration [FDA]
Gonadotropin-releasing hormone receptor (GnRHR) is a G-protein-coupled receptor (GPCR) and acts (through phospholipase C) to increase intracellular inositol trisphosphate and then release intracellular calcium stores. Cell-based GnRHR-Hek293 calcium influx assay is using HEK293 cells that have been genetically engineered to express the human GnRHR, which activity can be measured by calcium signaling. A compound/drug can activate (agonist) GnRHR that can be monitored by levels of intracellular calcium.
GnRHR-HEK293 cells developed by Codex Corp contain human GnRHR reporter gene, which was stably integrated into HEK 293 cells. The compound activation can be detected by fluorescence intensity via calcium flux assay. This cell line has been used to screen the Tox21 10K compound library to identify GnRHR agonists.
GnRHR-Hek293 cells were dispensed at 1500cells/4uL/well in 1536-well black wall/clear bottom plates using a multidrop dispenser. After the assay plates were incubated at a 37 C/5% CO2 incubator for 18 hours, 4 uL of Calcium Dye Solution was added to each well. The plates were incubated at 37 C for 1 hour. For agonist mode, 23 nL of compounds dissolved in DMSO, positive controls or DMSO only was transferred to the assay plate by a pin tool station. The fluorescence intensity in the plates was measured using FDSS 7000EX kinetic plate reader with a filter set of Ex/Em=480/540 for 3 min at 1 sec intervals. Each test compound was measured at 15 concentrations and in triplicates.

Sequence of Gonadotropin-releasing hormone receptor (Homo sapiens) (P30968 whole entry, looked up): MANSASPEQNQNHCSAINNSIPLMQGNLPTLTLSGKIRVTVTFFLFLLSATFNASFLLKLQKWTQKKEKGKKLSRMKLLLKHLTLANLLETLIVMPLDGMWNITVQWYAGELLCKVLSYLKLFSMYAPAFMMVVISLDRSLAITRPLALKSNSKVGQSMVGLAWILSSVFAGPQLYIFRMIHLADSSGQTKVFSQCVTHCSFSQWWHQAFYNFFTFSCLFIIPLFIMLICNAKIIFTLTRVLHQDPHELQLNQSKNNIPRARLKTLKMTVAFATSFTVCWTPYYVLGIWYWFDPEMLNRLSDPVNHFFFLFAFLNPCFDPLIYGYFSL

Structure (SMILES) | Potency
CC1CCC2CC1C2(C)C (stereo not given) | inactive
CCCCCCCCCC(=O)OC | inactive
O=S1(=O)CCCO1 | inactive
C=CCNC(N)=S | inactive
C=C(C)C(=O)OCCC[Si](OC)(OC)OC | inactive
CCCCCCCCCCCC[N+](C)(C)C | inactive
O=C(O)Cc1c[nH]c2ccccc12 | inactive
Cc1ccc(C(=O)O)o1 | inactive
CC(O)COc1ccccc1 (stereo not given) | inactive
Cc1c(C(N)=O)cc([N+](=O)[O-])cc1[N+](=O)[O-] | inactive
CCCCCCC(=O)O | inactive
NC(=O)/N=N/C(N)=O | inactive
CC(CCO)CC(C)(C)C (stereo not given) | inactive
O=C(Cl)c1c(Cl)c(Cl)c(C(=O)Cl)c(Cl)c1Cl | inactive
OC[C@@H](O)[C@@H](O)[C@H](O)[C@@H](O)CO | inactive
CC(=O)C(=O)O | inactive
CCCCCCCC=O | inactive
CCCCNS(=O)(=O)c1ccccc1 | inactive
COC(=O)/C=C\C(=O)OC | inactive
CCCOC(=O)c1cc(O)c(O)c(O)c1 | inactive

Structure (SMILES) | Potency
O=C1NS(=O)(=O)c2ccccc21 | inactive
CCCCNC(N)=O | inactive
O=C(O)CCCC(=O)O | inactive
Cc1ccc(S(=O)(=O)NCl)cc1 | inactive
CN(C)CCOCCN(C)C | inactive
COc1ccc([N+](=O)[O-])cc1N | inactive
CC(=O)CC(c1ccccc1)c1c(O)c2ccccc2oc1=O (stereo not given) | inactive
Cc1cccc(O)c1 | inactive
C[C@]12CC[C@@H]3c4ccc(O)cc4CC[C@H]3[C@@H]1CC[C@H]2O | inactive
CN(C)CCC(c1ccccc1)c1ccccn1 (stereo not given) | inactive
C=C(C)C(=O)OCCCCCC | inactive
CCCCCCCCCCCCCCCC(=O)O | inactive
CCC(Cc1c(I)cc(I)c(N)c1I)C(=O)O (stereo not given) | inactive
CCc1cccc(O)c1 | inactive
CCCCC(C=O)CC (stereo not given) | inactive
CCNC(=S)NCC | inactive
O=C(O)c1ccccc1 | inactive
CCO[Si](CCCNC(N)=O)(OCC)OCC | inactive
CC(=O)CCC=C(C)C | inactive
C=CC(=O)OCCCC | inactive
